# Measured values from PubChem BioAssay (Tox21).
# Unmarked numbers belong to inactive results. Records with an inconclusive call do not appear. Entries that show only a call come without a potency. Active and inactive are the calls of the source. Unless noted, calls come from the whole dose curve; as a rule, active = well fitted curve in the direction sought with a large enough effect in the repeat runs; inconclusive = weak or mixed curves; inactive = no such curve, though single readings can be large; an effect the other way counts as inactive or inconclusive.
# How the values were obtained:
# [1] = qHTS assay to identify small molecule antagonists of the estrogen related receptor (ERR) signaling pathway from Tox21 library - cell viability counter screen (AID 1224834); note: nearly all actives have a fitted effect of over 30% in size
# In short: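 After 17.5 h of compound exposure at 37 C, ERR cells are incubated with CellTiter-Fluor for 30 min and fluorescence intensity serves as the viability measure.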
# [2] = target: Luciferin 4-monooxygenase (Photinus pyralis) (UniProt P08659); assay: qHTS assay to identify small molecule inhibitors of firefly luciferase (AID 1224835); note: nearly all actives have a fitted effect of over 25% in size
# Chain of Luciferin 4-monooxygenase (Photinus pyralis) (P08659 whole entry, looked up): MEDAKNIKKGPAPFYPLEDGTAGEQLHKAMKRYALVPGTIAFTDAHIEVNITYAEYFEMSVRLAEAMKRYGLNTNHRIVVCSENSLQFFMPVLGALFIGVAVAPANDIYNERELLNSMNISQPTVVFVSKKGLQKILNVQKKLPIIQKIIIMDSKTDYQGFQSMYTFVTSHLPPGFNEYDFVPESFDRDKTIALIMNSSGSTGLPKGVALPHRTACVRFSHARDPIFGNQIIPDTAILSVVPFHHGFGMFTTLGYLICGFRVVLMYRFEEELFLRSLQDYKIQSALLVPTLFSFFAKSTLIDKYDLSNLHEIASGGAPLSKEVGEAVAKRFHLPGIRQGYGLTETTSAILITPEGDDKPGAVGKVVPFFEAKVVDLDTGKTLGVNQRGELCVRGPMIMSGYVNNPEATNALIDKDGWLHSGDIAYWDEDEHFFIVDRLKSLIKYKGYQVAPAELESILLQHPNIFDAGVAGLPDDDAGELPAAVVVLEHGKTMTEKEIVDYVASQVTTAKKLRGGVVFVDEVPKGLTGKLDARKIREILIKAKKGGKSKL
# In short: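 Quantitative HTS format; KM concentrations of both substrates. Purified P. pyralis FLuc activity quantified from luminescence images.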
# [3] = qHTS assay to identify small molecule agonists of the constitutive androstane receptor (CAR) signaling pathway - cell viability counter screen (AID 1224836); note: nearly all actives have a fitted effect of over 45% in size
# In short: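 23 h treatment, 37 C, 5% CO2. Cell line: HepG2 stably expressing hCAR with a CYP2B6-2.2kb construct. Co-treatment: PK11195, 0.75 uM final. Read-out: CellTiter-Fluor fluorescence intensity.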
# [4] = qHTS assay to identify small molecule antagonists of the constitutive androstane receptor (CAR) signaling pathway - cell viability counter screen (AID 1224837); note: nearly all actives have a fitted effect of over 45% in size
# In short: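 Counter screen run in HepG2-CYP2B6-hCAR cells: 4 hr settle, compound titration (15 concentrations) with 50 nM CITCO, 23 hr at 37 C/5% CO2, CellTiter-Fluor fluorescence.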
# [5] = qHTS assay to identify small molecule antagonists of the estrogen related receptor signaling pathway with the pleiotropic PPARgamma coactivator (PGC) from Tox21 10K library - cell viability counter screen (AID 1224840; active = well fitted cell-killing curve with a large enough effect in the repeat runs, not every such curve was filed as active; note: nearly all actives have a fitted effect of over 40% in size)
# In short: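 Following seeding of 2,000 PGC/ERR cells/well and 6 hours' incubation, test compounds were delivered in DMSO. The plates then sat 17.5 hours at 37 C before a fluorogenic live-cell protease reagent (CellTiter-Fluor) was read after 30 min.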
# [6] = target: Thyrotropin receptor (Homo sapiens) (UniProt P16473); assay: qHTS assay to identify small molecule agonists of the thyroid stimulating hormone receptor (TSHR) signaling pathway (AID 1224843; calls by dose curve; note: nearly all actives have a fitted effect of over 45% in size)
# Chain of Thyrotropin receptor (Homo sapiens) (P16473 whole entry, looked up): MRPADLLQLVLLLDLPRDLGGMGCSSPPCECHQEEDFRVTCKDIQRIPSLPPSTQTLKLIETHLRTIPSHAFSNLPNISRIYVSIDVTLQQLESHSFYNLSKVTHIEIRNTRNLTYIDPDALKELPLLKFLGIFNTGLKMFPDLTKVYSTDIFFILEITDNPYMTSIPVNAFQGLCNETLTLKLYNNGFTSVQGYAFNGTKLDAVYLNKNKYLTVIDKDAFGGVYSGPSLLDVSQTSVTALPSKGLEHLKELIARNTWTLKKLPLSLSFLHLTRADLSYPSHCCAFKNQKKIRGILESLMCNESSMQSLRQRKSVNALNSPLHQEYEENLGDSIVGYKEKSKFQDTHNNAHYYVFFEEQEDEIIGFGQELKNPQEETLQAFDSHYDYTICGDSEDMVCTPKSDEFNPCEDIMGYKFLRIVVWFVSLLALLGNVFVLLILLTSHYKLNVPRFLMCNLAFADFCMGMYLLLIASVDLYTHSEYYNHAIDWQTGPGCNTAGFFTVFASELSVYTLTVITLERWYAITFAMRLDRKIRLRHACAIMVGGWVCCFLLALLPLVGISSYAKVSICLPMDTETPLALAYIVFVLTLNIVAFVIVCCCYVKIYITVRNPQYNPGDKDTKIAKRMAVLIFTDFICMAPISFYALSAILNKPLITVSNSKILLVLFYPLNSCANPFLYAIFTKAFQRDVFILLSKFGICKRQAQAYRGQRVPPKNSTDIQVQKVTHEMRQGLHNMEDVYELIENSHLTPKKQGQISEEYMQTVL
# In short: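 Cell line HEK293 with TSHR; density 800/well. Exposure 30 min RT. Readout HTRF cAMP (cAMP-d2/anti-cAMP-cryptate), 1 h RT before reading.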
# [7] = qHTS assay to identify small molecule agonists of the hypoxia (HIF-1) signaling pathway - cell viability counter screen (AID 1224844; calls by dose curve; note: nearly all actives have a fitted effect of over 50% in size)
# In short: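 Cells (HRE-bla ME-180, 2,000 per well) sat 5 hrs at 37C, got compound for 17 hrs, were read for CCF4-AM FRET, and were finally lysed with CellTiter-Glo for a 30 min room-temperature luminescence read.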
# [8] = qHTS assay to identify small molecule agonists of H2AX (AID 1224845; active = well fitted activation curve with a large enough effect in the signal ratio in the repeat runs, not every such curve was filed as active; the % refers to the signal ratio)
# In short: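 Wild-type CHO-K1 cells plated overnight, then exposed 3 hr at 37C to compounds at 15 concentrations (0.76% DMSO). Lysed, then HTRF anti-pH2AX(S139)-cryptate/anti-H2AX-d2 detection after 24 hr at room temperature; emissions 665 and 620 nm.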
# [9] = qHTS assay to identify small molecule agonists of the hypoxia (HIF-1) signaling pathway (AID 1224846; active = well fitted activation curve with a large enough effect in the signal ratio in the repeat runs, not every such curve was filed as active; the % refers to the signal ratio)
# In short: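 A low-serum medium (0.5% dialyzed FBS) holding 2,000 HRE-bla ME-180 cells per well is preincubated for 5 hrs, dosed with compounds by pintool, and kept a further 17 hrs at 37C, 5% CO2 before CCF4-AM FRET detection of beta-lactamase.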
# [10] = qHTS assay to identify small molecule agonists of H2AX - cell viability counter screen (AID 1224847; calls by dose curve; note: nearly all actives have a fitted effect of over 30% in size; note: potency is the fitted concentration of half-maximal effect)
# In short: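 Compounds tested at 15 concentrations were incubated 3 hr at 37C with wild-type CHO-K1 cells; cellular ATP-based luminescence (CellTiter-Glo) indicated viability.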
# [11] = qHTS RealTime-Glo MT Cell Viability Assay in HepG2 cells - 24 hour (AID 1224867); note: nearly all actives have a fitted effect of over 50% in size
# In short: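 Luminescence read-out: viable HepG2 cells reduce a prosubstrate to a NanoLuc substrate, giving a signal proportional to live cell number. Reads taken at 0, 8, 16, 24, 32 and 40 h of compound exposure at 37 C.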
# [12] = qHTS RealTime-Glo MT Cell Viability Assay in HEK293 cells - 32 hour (AID 1224868); note: nearly all actives have a fitted effect of over 50% in size; note: potency is the fitted concentration of half-maximal effect
# In short: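 Nonlytic real-time viability readout: viable cells convert prosubstrate to NanoLuc substrate, giving luminescence proportional to live cell number. HEK293, 600 cells/well, compound added after 5 h, continuous culture at 37 C.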
# [13] = A CellTox Green Cytotoxicity Assay to monitor cytotoxicity in HEK293 cells - 0 hour (AID 1224869); note: nearly all actives have a fitted effect of over 50% in size; note: potency is the fitted concentration of half-maximal effect
# In short: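 Fluorescence intensity, read at 0, 8, 16, 24, 32 and 40 h of compound treatment, reflected dye binding to DNA of dead HEK293 cells; compounds (23 nL, DMSO) were added 5 h after plating cells with reagent.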
# [14] = qHTS RealTime-Glo MT Cell Viability Assay in HepG2 cells - 40 hour (AID 1224870); note: nearly all actives have a fitted effect of over 50% in size
# In short: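 HepG2 cells mixed with RealTime-Glo MT reagents (NanoLuc plus cell-permeant prosubstrate) were seeded at 600 cells/well, incubated 5 h at 37 C/5% CO2, then pinned with compounds in DMSO; nonlytic luminescence tracked viability during 40 h treatment.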
# [15] = qHTS assay to identify small molecule antagonists of the estrogen related receptor signaling pathway with the pleiotropic PPARgamma coactivator (PGC) from Tox21 10K library (AID 1224841; call rule not given here)
# In short: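 qHTS antagonist format: PGC/ERR cells, 2k/well, compound in DMSO by pin transfer after 6 h attachment, 18 h treatment at 37 C, One-Glo luminescence read at 30 min.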
# [16] = qHTS assay to identify small molecule agonists of the estrogen related receptor signaling pathway with the pleiotropic PPARgamma coactivator (PGC) from Tox21 10K library (AID 1224842); note: nearly all actives have a fitted effect of over 15% in size
# In short: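 PGC/ERR reporter cells (NTP line) were seeded 2,000 per well, rested 6 h at 37 C/5% CO2, then pin-dosed with compounds in DMSO for 18 h at 37 C; luciferase read by One-Glo luminescence after 30 min at room temperature.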
# [17] = qHTS assay to identify small molecule antagonists of the estrogen related receptor (ERR) signaling pathway from Tox21 library (AID 1224848); note: nearly all actives have a fitted effect of over 50% in size
# In short: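 Screening used an ERR reporter line supplied by NTP, exposed for 18 h at 37 C to library compounds delivered in DMSO. Signal was luciferase luminescence developed with ONE-Glo at room temperature for 30 min.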
# [18] = qHTS assay to identify small molecule agonists of the estrogen related receptor (ERR) signaling pathway from Tox21 library (AID 1224849; calls by dose curve; note: nearly all actives have a fitted effect of over 15% in size); conditions: ERR reporter cell line, ONE-Glo luciferase, 18 h; at 92.4 µM (top of the series) unless noted
# In short: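 Screening used an NTP-provided ERR luciferase cell line. Compounds in DMSO were added 6 h after seeding and left 18 h at 37 C before a 30 min ONE-Glo step and luminescence reading.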
# [19] = target: Nuclear receptor subfamily 1 group I member 3 (Homo sapiens) (UniProt Q14994); assay: qHTS assay to identify small molecule agonists of the constitutive androstane receptor (CAR) signaling pathway (AID 1224839);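 note: HepG2 cells stably carrying human CAR and a CYP2B6 luciferase reporter; nearly all actives have a fitted effect of over 15% in size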
# Chain of Nuclear receptor subfamily 1 group I member 3 (Homo sapiens) (Q14994 whole entry, looked up): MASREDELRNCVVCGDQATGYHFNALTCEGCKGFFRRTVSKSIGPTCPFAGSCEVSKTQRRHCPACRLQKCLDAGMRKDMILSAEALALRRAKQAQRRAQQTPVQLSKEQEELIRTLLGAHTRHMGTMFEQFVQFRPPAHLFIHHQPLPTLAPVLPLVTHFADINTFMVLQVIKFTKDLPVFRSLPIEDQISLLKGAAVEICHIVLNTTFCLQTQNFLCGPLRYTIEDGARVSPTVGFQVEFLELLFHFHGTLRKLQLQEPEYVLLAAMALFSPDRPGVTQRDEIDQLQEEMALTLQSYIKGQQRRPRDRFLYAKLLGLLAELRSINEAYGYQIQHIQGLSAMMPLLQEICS
# In short: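 Compounds tested at 15 concentrations on HepG2 cells stably harbouring hCAR and CYP2B6-2.2kb reporter constructs, co-treated with PK11195 (0.75 uM final), 24 h at 37 C; luminescent reporter signal quantified.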
SMILES,Potency [1],Potency [2],Potency [3],Potency [4],Potency [5],Potency [6],Potency [7],Potency [8],outcome [9],Potency [10],Potency [11],Potency [12],Potency [13],Potency [14],Potency [15],Potency [16],Potency [17],"activity change, positive = activation [18]",Potency [19]
CCC(C)(O)CCC=C(C)C (stereo not drawn),inactive,inactive,inactive,inactive,inactive,inactive,inactive,inactive,inactive,inactive,inactive,inactive,inactive,inactive,–,–,–,–,–
CCCCC/C(=C\c1ccccc1)CO,inactive,inactive,inactive,inactive,inactive,inactive,–,inactive,inactive,112 µM (active),inactive,inactive,inactive,inactive,–,–,–,–,–
CC(C)CCCCCCOC(=O)CCCCC(=O)OCCCCCCC(C)C,inactive,inactive,inactive,inactive,inactive,–,inactive,inactive,inactive,inactive,inactive,inactive,inactive,inactive,–,–,–,–,–
CCOCCn1c(C2CCN(CCc3ccc(C(C)(C)C(=O)O)cc3)CC2)nc2ccccc21,inactive,inactive,inactive,inactive,inactive,inactive,inactive,inactive,inactive,inactive,inactive,inactive,inactive,inactive,–,–,–,–,–
CCCCCCOC(=O)C(C)C,inactive,inactive,inactive,inactive,inactive,inactive,inactive,inactive,inactive,inactive,inactive,–,inactive,inactive,inactive,inactive,inactive,7.77%,–
C=CC(=O)NCOCC(C)C,inactive,inactive,inactive,inactive,inactive,inactive,inactive,inactive,inactive,inactive,inactive,inactive,inactive,inactive,–,–,–,–,–
CCCCCCCCCCCCCCC[C@H](O)[C@@H](N)CO,inactive,inactive,inactive,inactive,–,inactive,inactive,inactive,–,49.2 µM (active),–,23.9 µM (active),19 µM (active),–,–,–,–,–,inactive
CC(=O)CC(c1ccc([N+](=O)[O-])cc1)c1c(O)c2ccccc2oc1=O (stereo not drawn),inactive,inactive,inactive,inactive,–,inactive,inactive,inactive,–,inactive,inactive,inactive,inactive,inactive,inactive,inactive,inactive,-11.1% [at 42.5 µM],inactive
